The text below walks through data of paper PMC7862700, “An all-to-all approach to the identification of sequence-specific readers for epigenetic DNA modifications on cytosine”.

Common to all, as to experiment: DAPPL (digital affinity profiling via proximity ligation, sequencing); 10 mM Tris-HCl pH 7.5, 50 mM NaCl, 1 mM DTT, 4% glycerol, room temperature, 30 min; GST-TFs on glutathione beads, 16-mer random dsDNA library, 0.1% formaldehyde crosslink after washing; high values mean tight binding
Common to all, as to conditions: protein: recombinant; tags: N-terminal GST; dsDNA, one strand shown

The target in one experiment is T1, FLI1 (Homo sapiens, UniProt Q01543 1-452).
T1 sequence: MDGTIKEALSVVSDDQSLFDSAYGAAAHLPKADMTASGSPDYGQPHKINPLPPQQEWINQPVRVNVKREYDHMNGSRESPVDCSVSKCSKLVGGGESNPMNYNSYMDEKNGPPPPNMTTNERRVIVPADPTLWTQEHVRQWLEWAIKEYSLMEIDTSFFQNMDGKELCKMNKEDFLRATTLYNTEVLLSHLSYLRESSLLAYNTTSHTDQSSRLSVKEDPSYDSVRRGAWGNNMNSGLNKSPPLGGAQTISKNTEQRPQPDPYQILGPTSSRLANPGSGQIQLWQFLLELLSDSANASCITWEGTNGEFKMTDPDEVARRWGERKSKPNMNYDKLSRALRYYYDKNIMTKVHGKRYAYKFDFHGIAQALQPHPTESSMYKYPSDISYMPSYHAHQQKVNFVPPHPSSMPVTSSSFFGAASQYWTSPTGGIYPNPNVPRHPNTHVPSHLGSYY
An outline of the steps:
(§1)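 Pools were built from human transcription factors expressed in yeast as GST fusions, captured on glutathione beads and DNA-barcoded, along with a tag-only sample. Incubation with 200 nmole of a 16-mer random double-stranded DNA library lasted 30 min at room temperature in Tris/NaCl/DTT/glycerol buffer, and was followed by washing, 0.1% formaldehyde crosslinking, proximity ligation, PCR amplification and Illumina NextSeq500 sequencing. Binding signal is the quotient of each hexamer's read frequency for a factor and its frequency for the tag-only sample.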

A further experiment concerns the target T2, ELK1 (Homo sapiens, UniProt P19419 1-428).
T2 sequence: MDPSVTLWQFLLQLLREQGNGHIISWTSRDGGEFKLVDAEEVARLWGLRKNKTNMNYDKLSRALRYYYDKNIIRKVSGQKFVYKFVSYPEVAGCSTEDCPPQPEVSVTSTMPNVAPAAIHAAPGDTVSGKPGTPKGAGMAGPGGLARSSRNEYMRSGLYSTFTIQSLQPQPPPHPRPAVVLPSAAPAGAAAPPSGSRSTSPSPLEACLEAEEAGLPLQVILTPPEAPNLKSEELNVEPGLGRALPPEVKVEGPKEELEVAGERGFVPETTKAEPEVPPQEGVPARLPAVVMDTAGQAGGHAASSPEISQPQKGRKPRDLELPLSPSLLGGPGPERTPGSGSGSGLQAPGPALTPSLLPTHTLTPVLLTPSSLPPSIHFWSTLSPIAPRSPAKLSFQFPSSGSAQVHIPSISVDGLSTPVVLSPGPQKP
An outline of the steps: as §1

The target in another experiment is T3, GABPA (Homo sapiens, UniProt Q06546 1-454).
T3 sequence: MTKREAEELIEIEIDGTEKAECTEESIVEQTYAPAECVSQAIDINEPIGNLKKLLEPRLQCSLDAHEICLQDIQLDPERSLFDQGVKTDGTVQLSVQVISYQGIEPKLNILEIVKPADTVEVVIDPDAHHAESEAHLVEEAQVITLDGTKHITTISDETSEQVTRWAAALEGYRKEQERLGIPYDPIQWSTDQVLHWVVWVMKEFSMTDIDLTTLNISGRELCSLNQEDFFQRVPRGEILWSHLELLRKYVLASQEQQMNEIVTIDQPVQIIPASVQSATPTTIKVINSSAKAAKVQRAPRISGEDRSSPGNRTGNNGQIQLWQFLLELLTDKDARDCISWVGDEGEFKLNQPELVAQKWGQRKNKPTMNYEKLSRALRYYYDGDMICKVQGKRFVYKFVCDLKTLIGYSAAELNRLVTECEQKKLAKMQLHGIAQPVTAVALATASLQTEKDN
An outline of the steps: as §1

Another experiment deals with T4, ERG (Homo sapiens, UniProt P11308 1-479).
T4 sequence: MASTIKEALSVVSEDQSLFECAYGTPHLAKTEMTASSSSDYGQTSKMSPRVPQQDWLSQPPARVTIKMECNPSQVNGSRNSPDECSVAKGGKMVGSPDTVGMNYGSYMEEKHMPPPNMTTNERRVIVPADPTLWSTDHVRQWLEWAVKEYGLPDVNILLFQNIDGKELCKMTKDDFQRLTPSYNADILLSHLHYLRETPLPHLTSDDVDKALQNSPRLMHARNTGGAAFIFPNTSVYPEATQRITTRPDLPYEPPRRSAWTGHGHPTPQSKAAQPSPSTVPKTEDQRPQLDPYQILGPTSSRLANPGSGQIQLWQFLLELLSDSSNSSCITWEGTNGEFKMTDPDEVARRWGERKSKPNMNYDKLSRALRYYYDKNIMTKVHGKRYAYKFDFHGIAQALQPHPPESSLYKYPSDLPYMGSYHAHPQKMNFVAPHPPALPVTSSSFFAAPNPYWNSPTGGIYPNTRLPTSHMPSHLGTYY
An outline of the steps:
as §1

Another experiment has as its target ELF1 (Homo sapiens, UniProt P32519 1-619). An outline of the steps: as §1
The target of the next experiment is T5, EHF (Homo sapiens, UniProt Q9NZC4 1-300).
T5 sequence: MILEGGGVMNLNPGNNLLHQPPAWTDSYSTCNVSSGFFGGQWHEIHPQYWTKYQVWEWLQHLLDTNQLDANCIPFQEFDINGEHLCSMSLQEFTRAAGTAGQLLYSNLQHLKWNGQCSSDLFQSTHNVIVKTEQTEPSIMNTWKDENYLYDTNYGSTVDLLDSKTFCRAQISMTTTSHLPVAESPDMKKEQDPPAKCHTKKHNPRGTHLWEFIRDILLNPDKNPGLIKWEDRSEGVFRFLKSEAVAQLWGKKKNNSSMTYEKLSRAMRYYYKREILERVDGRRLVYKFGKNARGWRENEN
The essentials: as §1

For another experiment, the target named is SPI1 (Homo sapiens, UniProt P17947 1-270). An outline of the steps:
as §1

In the next experiment the target is SPIB (Homo sapiens, UniProt Q01892 1-262). The essentials: as §1
SPIB, sequence (Q01892 whole entry): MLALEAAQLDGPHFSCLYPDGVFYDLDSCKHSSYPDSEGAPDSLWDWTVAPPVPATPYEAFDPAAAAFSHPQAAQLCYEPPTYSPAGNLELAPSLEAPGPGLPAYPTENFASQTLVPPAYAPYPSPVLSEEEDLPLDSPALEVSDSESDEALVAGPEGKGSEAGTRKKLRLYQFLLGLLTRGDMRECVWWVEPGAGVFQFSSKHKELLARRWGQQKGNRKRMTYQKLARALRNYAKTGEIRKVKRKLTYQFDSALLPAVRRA
The target in a further experiment is T6, ELK3 (Homo sapiens, UniProt P41970 1-407).
T6 sequence: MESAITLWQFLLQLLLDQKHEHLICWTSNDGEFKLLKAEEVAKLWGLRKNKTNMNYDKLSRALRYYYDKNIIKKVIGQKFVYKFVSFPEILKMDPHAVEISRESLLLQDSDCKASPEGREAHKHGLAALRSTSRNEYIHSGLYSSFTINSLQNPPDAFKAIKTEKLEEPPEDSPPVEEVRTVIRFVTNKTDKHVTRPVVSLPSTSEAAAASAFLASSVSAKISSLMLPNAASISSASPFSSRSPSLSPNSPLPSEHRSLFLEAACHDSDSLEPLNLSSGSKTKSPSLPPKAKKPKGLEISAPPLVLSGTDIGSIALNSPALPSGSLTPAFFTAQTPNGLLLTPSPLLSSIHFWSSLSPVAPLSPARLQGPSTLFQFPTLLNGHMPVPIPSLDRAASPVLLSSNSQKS
The essentials:
as §1

ELF1, sequence (P32519 whole entry): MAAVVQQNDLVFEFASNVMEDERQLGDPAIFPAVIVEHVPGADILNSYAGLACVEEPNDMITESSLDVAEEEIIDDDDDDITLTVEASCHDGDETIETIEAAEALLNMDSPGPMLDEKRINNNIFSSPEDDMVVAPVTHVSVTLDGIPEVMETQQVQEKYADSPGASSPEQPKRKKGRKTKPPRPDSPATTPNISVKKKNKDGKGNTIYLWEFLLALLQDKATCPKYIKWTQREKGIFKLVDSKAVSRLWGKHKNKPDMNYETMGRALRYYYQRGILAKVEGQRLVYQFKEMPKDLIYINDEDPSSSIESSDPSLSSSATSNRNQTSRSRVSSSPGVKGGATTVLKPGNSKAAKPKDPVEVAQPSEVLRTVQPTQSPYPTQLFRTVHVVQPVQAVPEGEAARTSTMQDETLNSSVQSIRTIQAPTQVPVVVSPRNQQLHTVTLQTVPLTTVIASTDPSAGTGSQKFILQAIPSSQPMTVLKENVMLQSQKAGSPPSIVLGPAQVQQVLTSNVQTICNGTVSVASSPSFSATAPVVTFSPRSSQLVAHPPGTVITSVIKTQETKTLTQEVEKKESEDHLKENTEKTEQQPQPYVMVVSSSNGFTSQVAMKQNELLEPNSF

For TTGCCC, the binding signal with FLI1 is 1.37 fold enrichment (6-mer frequency, TF over GST control); in the experiment with ELK1 it was 1.43 fold enrichment (6-mer frequency, TF over GST control); with GABPA, 1.33 fold enrichment (6-mer frequency, TF over GST control); with ERG, 1.28 fold enrichment (6-mer frequency, TF over GST control); in the experiment with ELF1 it was 1.3 fold enrichment (6-mer frequency, TF over GST control); in the experiment with EHF it was 1.22 fold enrichment (6-mer frequency, TF over GST control). Further, the binding signal in the experiment with SPI1 was 1.29 fold enrichment (6-mer frequency, TF over GST control); with SPIB, 1.33 fold enrichment (6-mer frequency, TF over GST control); with ELK3 it was 1.23 fold enrichment (6-mer frequency, TF over GST control).

Turning to CTCTGC, the binding signal in the experiment with FLI1 was 1.71 fold enrichment (6-mer frequency, TF over GST control); in the experiment with ELK1 it was 1.6 fold enrichment (6-mer frequency, TF over GST control); with GABPA, 1.56 fold enrichment (6-mer frequency, TF over GST control); with ERG it was 1.46 fold enrichment (6-mer frequency, TF over GST control); in the experiment with ELF1 it was 1.58 fold enrichment (6-mer frequency, TF over GST control); with EHF, 1.57 fold enrichment (6-mer frequency, TF over GST control). In addition, the binding signal with SPI1 is 1.53 fold enrichment (6-mer frequency, TF over GST control); with SPIB, 1.52 fold enrichment (6-mer frequency, TF over GST control); in the experiment with ELK3, 1.4 fold enrichment (6-mer frequency, TF over GST control).

Turning to GATTCC, the binding signal with FLI1 was 1.19 fold enrichment (6-mer frequency, TF over GST control); in the experiment with ELK1, 1.05 fold enrichment (6-mer frequency, TF over GST control); in the experiment with GABPA, 1.08 fold enrichment (6-mer frequency, TF over GST control); with ERG it was 1.2 fold enrichment (6-mer frequency, TF over GST control); in the experiment with ELF1, 1.18 fold enrichment (6-mer frequency, TF over GST control); in the experiment with EHF it was 1.15 fold enrichment (6-mer frequency, TF over GST control). Moreover, the binding signal with SPI1 was 1.14 fold enrichment (6-mer frequency, TF over GST control); in the experiment with SPIB, 1.16 fold enrichment (6-mer frequency, TF over GST control); with ELK3 it was 1.17 fold enrichment (6-mer frequency, TF over GST control).

For the sequence AACAAT, the binding signal with FLI1 was 1.31 fold enrichment (6-mer frequency, TF over GST control); in the experiment with ELK1 it was 1.29 fold enrichment (6-mer frequency, TF over GST control); in the experiment with GABPA it was 1.32 fold enrichment (6-mer frequency, TF over GST control); in the experiment with ERG, 1.28 fold enrichment (6-mer frequency, TF over GST control); with ELF1, 1.29 fold enrichment (6-mer frequency, TF over GST control); in the experiment with EHF it was 1.26 fold enrichment (6-mer frequency, TF over GST control). Moreover, the binding signal in the experiment with SPI1 is 1.32 fold enrichment (6-mer frequency, TF over GST control); in the experiment with SPIB, 1.29 fold enrichment (6-mer frequency, TF over GST control); in the experiment with ELK3 it was 1.32 fold enrichment (6-mer frequency, TF over GST control).

With TAGCCT, the binding signal in the experiment with FLI1 was 1.27 fold enrichment (6-mer frequency, TF over GST control); in the experiment with ELK1, 1.21 fold enrichment (6-mer frequency, TF over GST control); in the experiment with GABPA, 1.18 fold enrichment (6-mer frequency, TF over GST control); in the experiment with ERG it was 1.23 fold enrichment (6-mer frequency, TF over GST control); in the experiment with ELF1, 1.28 fold enrichment (6-mer frequency, TF over GST control); with EHF it was 1.26 fold enrichment (6-mer frequency, TF over GST control). Moreover, the binding signal with SPI1 was 1.23 fold enrichment (6-mer frequency, TF over GST control); in the experiment with SPIB it was 1.2 fold enrichment (6-mer frequency, TF over GST control); in the experiment with ELK3, 1.14 fold enrichment (6-mer frequency, TF over GST control).

In the case of ACTCAA, the binding signal in the experiment with FLI1 was 1.19 fold enrichment (6-mer frequency, TF over GST control); with ELK1, 1.23 fold enrichment (6-mer frequency, TF over GST control); with GABPA, 1.22 fold enrichment (6-mer frequency, TF over GST control); in the experiment with ERG, 1.21 fold enrichment (6-mer frequency, TF over GST control); in the experiment with ELF1, 1.22 fold enrichment (6-mer frequency, TF over GST control); in the experiment with EHF it was 1.18 fold enrichment (6-mer frequency, TF over GST control). In addition, the binding signal with SPI1 was 1.24 fold enrichment (6-mer frequency, TF over GST control); in the experiment with SPIB, 1.23 fold enrichment (6-mer frequency, TF over GST control); with ELK3 it was 1.31 fold enrichment (6-mer frequency, TF over GST control).

In the case of CGCTTC, the binding signal in the experiment with FLI1 was 1.94 fold enrichment (6-mer frequency, TF over GST control); with ELK1, 2.2 fold enrichment (6-mer frequency, TF over GST control); with GABPA it was 1.99 fold enrichment (6-mer frequency, TF over GST control); with ERG it was 2.07 fold enrichment (6-mer frequency, TF over GST control); in the experiment with ELF1 it was 2.04 fold enrichment (6-mer frequency, TF over GST control); in the experiment with EHF, 2.16 fold enrichment (6-mer frequency, TF over GST control). Moreover, the binding signal in the experiment with SPI1 is 2 fold enrichment (6-mer frequency, TF over GST control); in the experiment with SPIB it was 2.05 fold enrichment (6-mer frequency, TF over GST control); in the experiment with ELK3 it was 2.29 fold enrichment (6-mer frequency, TF over GST control).

ATGACC: the binding signal in the experiment with FLI1 was 1.54 fold enrichment (6-mer frequency, TF over GST control); with ELK1, 1.58 fold enrichment (6-mer frequency, TF over GST control); in the experiment with GABPA, 1.78 fold enrichment (6-mer frequency, TF over GST control); with ERG it was 1.52 fold enrichment (6-mer frequency, TF over GST control); with ELF1, 1.6 fold enrichment (6-mer frequency, TF over GST control); with EHF it was 1.61 fold enrichment (6-mer frequency, TF over GST control). The binding signal is 1.6 fold enrichment (6-mer frequency, TF over GST control) in the experiment with SPI1; 1.45 fold enrichment (6-mer frequency, TF over GST control) in the experiment with SPIB; 1.65 fold enrichment (6-mer frequency, TF over GST control) with ELK3.
